Compound activity: PubChem, several laboratories
Shown are actives, neighbours in structure and some others; about 2.7% of the full set was active somewhere.
SENP6 block – blocks the human protease SENP6; Recombinant SENP6 catalytic domain, aminoluciferin luminescence; AID 2599; inhibition, % at 10 µM; Q9GZR1; 330,000 tested, 1.8% active;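 active means inhibition above about 50% at the single tested dose, limit read from the data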
Target sequence (Q9GZR1 628-1112 limits assumed): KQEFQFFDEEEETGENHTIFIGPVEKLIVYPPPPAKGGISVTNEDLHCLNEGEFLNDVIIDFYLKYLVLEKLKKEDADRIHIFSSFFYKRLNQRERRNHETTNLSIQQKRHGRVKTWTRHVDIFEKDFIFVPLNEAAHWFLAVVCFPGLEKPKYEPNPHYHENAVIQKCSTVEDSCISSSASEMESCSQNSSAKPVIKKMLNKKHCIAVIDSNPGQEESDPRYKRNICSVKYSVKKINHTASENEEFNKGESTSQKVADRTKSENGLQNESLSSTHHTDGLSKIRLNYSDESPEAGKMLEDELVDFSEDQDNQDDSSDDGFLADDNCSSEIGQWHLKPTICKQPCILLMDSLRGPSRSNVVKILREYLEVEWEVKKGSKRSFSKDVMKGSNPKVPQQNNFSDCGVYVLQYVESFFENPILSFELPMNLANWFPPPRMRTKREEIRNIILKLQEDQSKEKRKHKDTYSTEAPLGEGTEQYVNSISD
HSP90 inh – HSP90 refolding inhibition in rabbit reticulocyte lysate. luciferase refolding luminescence, 3 h. inhibition, % at 5.6 µM. 290,000 tested, 0.91% active;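 active means inhibition above the screen-wide mean plus 3 SD, computed separately per campaign, cut at about 16% in these data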;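 further: inhibitors lower the luminescence because luciferase stays unfolded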
SENP8 block-1 – inhibitors of human SENP8 protease; Q96LD8; recombinant SENP8, Nedd8 substrate fluorescence; inhibition, % at 20 µM; 360,000 tested, 0.64% active; AID 602440; in the data active means inhibition mostly above about 40%, no sharp cut-off; inactive means mostly below about 27%
SENP7 inh – inhibitors of human SENP7 protease. Q9BQF6. inhibition, % at 5 µM. 330,000 tested, 1.5% active. recombinant SENP7, Z-RLRGG-aminoluciferin luminescence, 40 min;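 active means inhibition above about 50% at the single test dose, limit read from the data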
SENP8 block-2 – blocks the human protease SENP8; Q96LD8; purified SENP8, Z-RLRGG-aminoluciferin cleavage, luminescence; inhibition, % at 10 µM; 330,000 tested, 1.2% active; AID 2540; in the data active means inhibition above about 50%
HSP90 inh confirm – confirmation of HSP90 inhibitors | inhibition, % at 5.9 µM | shares compounds with HSP90 inh | 2,300 tested, 64% active | rabbit reticulocyte lysate, luciferase refolding luminescence, 3 h; in the data active means inhibition above about 18%
FLuc counter – blocks native firefly luciferase in HSP90 counter-screen; shares compounds with HSP90 inh; purified native firefly luciferase, luminescence; inhibition, % at 5.9 µM; 2,300 tested, 48% active;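 active means inhibition above the mean inhibition of all tested sample wells plus 3 SD, cut at about 10% in these data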
SENP8 confirm – confirmation of human SENP8 protease inhibitors. Recombinant SENP8, Z-RLRGG-aminoluciferin luminescence, 60 min. inhibition, % at 12.5 µM. shares compounds with SENP7 inh. 6,200 tested, 40% active;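 active means mean inhibition across replicates above about 50%, limit read from the data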
SENP6 confirm – confirmation of human SENP6 protease inhibitors | shares compounds with SENP7 inh | recombinant SENP6, Z-RLRGG-aminoluciferin luminescence | inhibition, % at 12.5 µM | 6,200 tested, 58% active | AID 488915
SENP7 conf – human SENP7 inhibition, confirmed; inhibition, % at 12.5 µM; recombinant SENP7, Z-RLRGG-aminoluciferin luminescence, 40 min; shares compounds with SENP7 inh; 6,200 tested, 69% active
Casp3 select – selectivity test for SENP inhibitors: human caspase-3 inhibition; 6,200 tested, 60% active; shares compounds with SENP7 inh; AID 488918; purified caspase-3, Z-DEVD-aminoluciferin luminescence, 60 min; inhibition, % at 12.5 µM;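 active means mean inhibition above about 50%, limit read from the data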
Target sequence (P42574 28-227 limits assumed): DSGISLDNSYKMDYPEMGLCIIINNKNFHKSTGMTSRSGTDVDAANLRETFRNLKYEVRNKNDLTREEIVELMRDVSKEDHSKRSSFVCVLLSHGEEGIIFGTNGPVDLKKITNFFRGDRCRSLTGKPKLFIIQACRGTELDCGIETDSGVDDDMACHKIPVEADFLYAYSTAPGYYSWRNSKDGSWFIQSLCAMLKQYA
Luc interf – interferes with luciferase luminescence in SENP counter-screen; 6,200 tested, 39% active; shares compounds with SENP7 inh; Pre-incubated SENP8/Z-RLRGG-aminoluciferin, luciferase luminescence interference; AID 488919; inhibition, % at 12.5 µM;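 active means mean inhibition above about 50% when retested at one dose, limit read from the data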
Each line names hits and unclear results; the compound was inactive in the other large screens (follow-up assays come after a bar, where shown).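 How the source made its calls, unless noted: active means mean inhibition above about 50% in the one-dose retest (limit read from the data); inactive means the rest.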

O=C(NCCc1ccccc1)C1COc2ccccc2O1 (configuration not stated)	none
Cc1ccc(C(=O)CN2/C(=C(\O)c3ccccc3)C(=O)c3ccccc3S2(=O)=O)c(C)c1	HSP90 inh 40 | HSP90 inh confirm inactive | FLuc counter inactive
CC(C)(C)c1ccc(-c2nc3cc(N)ccc3o2)cc1	SENP6 block 82.8, HSP90 inh 30.8, SENP7 inh 78.2, SENP8 block-2 73.6 | HSP90 inh confirm 41.9 | FLuc counter 44.7 | SENP8 confirm inactive | SENP6 confirm 84.1 | SENP7 conf 94.6 | Casp3 select inactive | Luc interf 77.4
COc1ccc(-c2noc(CSc3nc4sc(C)c(C)c4c(=O)n3-c3ccccc3)n2)cc1	none
COc1ccc(Br)cc1/C=N/Nc1cccc(C(=O)O)c1	none
c1ccc(SSc2ccccc2)cc1	none
CN(C)c1ccc(/C=N/Nc2cccc(C(=O)O)c2)cc1	SENP6 block 99, HSP90 inh 76, SENP8 block-2 96 | HSP90 inh confirm 97 | FLuc counter 94 | SENP8 confirm 98 | SENP6 confirm 102 | SENP7 conf 104 | Casp3 select 100 | Luc interf 100
COCOc1cccc(CN2CCC(C)(Oc3cccc(OC)c3)C2)c1 (configuration not stated)	none (no result: SENP6 block, HSP90 inh, SENP7 inh, SENP8 block-2)
O=C(NCc1ccc(F)cc1)C(=O)NCC1OCCN1S(=O)(=O)c1cccs1 (configuration not stated)	none
COc1ccc(C2CCCN2C(=S)Nc2cccc(Cl)c2)cc1OC (configuration not stated)	none
C[C@@H]1CN([C@@H](C)CO)C(=O)CCCn2nncc2CO[C@H]1CN(C)S(=O)(=O)c1ccc(-n2cccn2)cc1	none (no result: SENP6 block, HSP90 inh, SENP7 inh, SENP8 block-2)
O=C(O)c1ccc(S(=O)(=O)/N=C2\C=C(Nc3ccccc3F)C(=O)c3ccccc32)cc1	SENP6 block 98, HSP90 inh 92, SENP8 block-1 88, SENP7 inh 65, SENP8 block-2 96 | HSP90 inh confirm 94 | FLuc counter inactive
Cc1ccc(NC(=S)N2CCC(N(C)CC3CCCO3)CC2)c(C)c1 (configuration not stated)	none
COc1cccc(/C=C2\Oc3ccc(O)cc3C2=O)c1O	SENP6 block 71.1, HSP90 inh 17.5, SENP7 inh 64.4, SENP8 block-2 55.8 | HSP90 inh confirm 32.8 | FLuc counter 33.5 | SENP8 confirm 71.7 | SENP6 confirm 69.1 | SENP7 conf 90.3 | Casp3 select 72.4 | Luc interf inactive
O=C1/C(=C/N(C(=O)c2ccco2)c2ccc(Br)cc2)Sc2ccccc21	SENP6 block 90.0, HSP90 inh 17.4, SENP7 inh 79.5, SENP8 block-2 84.4 | HSP90 inh confirm 57.2 | FLuc counter 60.7 | SENP8 confirm inactive | SENP6 confirm 51.0 | SENP7 conf 71.5 | Casp3 select inactive | Luc interf inactive
CN1CCN(c2ccccc2NC(=O)Cn2ncc3c([nH]c4ccccc43)c2=O)CC1	none
CSCCCNC(=O)c1ccc(OC2CCN(CCc3ccccc3)CC2)cc1	none
COc1ncccc1C(=O)Nc1c(-c2ccccc2)[nH][nH]c1=O	none (no result: SENP6 block, HSP90 inh, SENP7 inh, SENP8 block-2)
CC(=O)N1CCN(C2=Nc3cccc4cccc2c34)CC1	SENP6 block 81, SENP8 block-2 67 | SENP8 confirm inactive | SENP6 confirm inactive | SENP7 conf inactive | Casp3 select inactive | Luc interf inactive
CCC(=O)C1CCCN(C(=O)c2ccc3nc(-c4cccc(OC)c4)oc3c2)C1 (configuration not stated)	HSP90 inh 25 | HSP90 inh confirm 32 | FLuc counter 15
COc1ccc2[nH]c(-c3ccc(C)cc3)cc(=O)c2c1	SENP6 block 81.1, HSP90 inh 25.2, SENP7 inh 73.3, SENP8 block-2 76.7 | HSP90 inh confirm 55.8 | FLuc counter 32.6 | SENP8 confirm 50.6 | SENP6 confirm 81.2 | SENP7 conf 94.9 | Casp3 select 92.1 | Luc interf inactive
COc1ccc(C[C@H]2CN3C(=NC[C@@H]3C(C)C)N2CCNC(=O)c2ccc(C)c(Br)c2)cc1	HSP90 inh 18 | HSP90 inh confirm inactive | FLuc counter inactive
CC(C)(C)n1nnnc1C(c1ccccc1F)N1CCN(C2CCCC2)CC1 (configuration not stated)	HSP90 inh 23 (no result: SENP6 block, SENP7 inh, SENP8 block-2) | HSP90 inh confirm inactive | FLuc counter inactive
Oc1c(Br)cc(Br)cc1/C=N/Nc1ccc(Cl)nn1	none (no result: SENP6 block, SENP7 inh, SENP8 block-2)
Cc1ccc(/C=N/Nc2ccc(Cl)c(C(=O)O)c2)s1	SENP6 block 95.8, HSP90 inh 24.1, SENP7 inh 83.7, SENP8 block-2 83.7 | HSP90 inh confirm 76.7 | FLuc counter 37.3 | SENP8 confirm 95.5 | SENP6 confirm 96.4 | SENP7 conf 101.2 | Casp3 select 50.5 | Luc interf 94.2
OC1(C#CCCN2CCCCC2)c2ccccc2-c2ccccc21	none
COc1cccc(-c2cc(C(=O)Nc3cccc(O)c3)no2)c1	SENP6 block 98.6, HSP90 inh 17.5, SENP7 inh 97.2, SENP8 block-2 94.0 | HSP90 inh confirm 64.3 | FLuc counter 57.4 | SENP8 confirm 88.2 | SENP6 confirm 90.5 | SENP7 conf 101.6 | Casp3 select 91.8 | Luc interf 90.0
Cc1cc(C(=O)N/N=C2\CC(=O)CC(C)(C)C2)c(C)n1-c1ccccc1	none
